Measurements reported in PubChem BioAssay.
Where “and” joins values, the source holds several entries; their conditions need not be identical. Identical values can stand only once. Calls of active or inactive are those of the source.

How the values were obtained:
Albumin (Bos taurus) = Albumin (Bos taurus) (UniProt P02769); assay: bovine serum albumin binders on microarray, profiling panel, artefact control for SMM control protein annotation, biochemical, small-molecule microarray, Alexa647 label, 635/667 nm fluorescence (AID 1118); details: BSA-A647 binding, fluorescence 635 nm, higher = more signal;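 note: score merges 667 nm emission intensity and signal-to-noise per printed compound spot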
Sequence of Albumin (Bos taurus) (P02769 whole entry, looked up): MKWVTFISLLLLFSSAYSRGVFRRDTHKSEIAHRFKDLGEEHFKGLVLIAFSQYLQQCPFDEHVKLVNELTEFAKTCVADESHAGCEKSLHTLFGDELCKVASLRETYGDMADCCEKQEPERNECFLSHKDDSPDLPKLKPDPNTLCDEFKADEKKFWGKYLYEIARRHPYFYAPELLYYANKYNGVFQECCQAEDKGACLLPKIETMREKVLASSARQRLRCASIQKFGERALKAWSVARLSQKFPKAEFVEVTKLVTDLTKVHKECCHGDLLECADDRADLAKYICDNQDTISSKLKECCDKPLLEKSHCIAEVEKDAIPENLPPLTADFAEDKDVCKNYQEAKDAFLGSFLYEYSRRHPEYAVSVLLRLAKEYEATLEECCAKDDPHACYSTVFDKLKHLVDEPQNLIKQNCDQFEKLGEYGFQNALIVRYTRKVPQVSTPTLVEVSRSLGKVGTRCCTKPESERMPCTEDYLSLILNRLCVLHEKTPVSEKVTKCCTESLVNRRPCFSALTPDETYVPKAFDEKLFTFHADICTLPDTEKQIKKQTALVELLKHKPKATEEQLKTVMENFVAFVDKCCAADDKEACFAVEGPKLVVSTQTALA

[1] = small-molecule microarray binders of probe aXIP, primary screen, biochemical, NeuroSMM set, 635/667 nm fluorescence (AID 1119); details: higher = more signal, called active from +8 up or from −8 down;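 note: probe is the protein aXip251-270 applied at 1 µg/mL to compound-printed slides; binding of probe to printed compounds measured as 667 nm fluorescence plus signal to noise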
[2] = small-molecule binders of probe aNOTCH3, primary screen, biochemical, small-molecule microarray, 635/667 nm fluorescence (AID 1120); details: higher = more signal;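 note: probe is a biotin-tagged antibody raised against NOTCH3 rather than NOTCH3 protein; score merges spot fluorescence near 667 nm with spot signal to noise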
[3] = small-molecule binders of probe aNOTCH2, primary screen, biochemical, small-molecule microarray, 635/667 nm fluorescence (AID 1121); details: higher = more signal;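 note: score merges feature fluorescence read at 667 nm with its signal to noise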
[4] = target: Carbonic anhydrase 2 (Homo sapiens) (UniProt P00918); assay: CAII small-molecule binders, profiling panel, biochemical, small-molecule microarray, Alexa647-labelled CAII (AID 1122); details: CAII-A647 binding fluorescence, higher = more signal
[5] = COS7 lysate on small-molecule microarray, probe aHis, 635 nm (AID 1123); details: COS7 cell lysate, fluorescence, higher = more signal;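 note: z-score combines 667nm fluorescence intensity with signal-to-noise per printed compound spot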
[6] = compound binding in COS7 lysate, probe aLAP1, primary screen, cell lysate, small-molecule microarray (AID 1124); details: probe aLAP1, fluorescence, higher = more signal;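 note: lysate comes from COS7 cells expressing LAP1 and is applied at 0.3 µg/mL; score merges spot fluorescence near 667 nm with signal-to-noise over triplicate slides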
Sam68 (KHDRBS1) = assay: Sam68 small-molecule binders, primary screen, biochemical, small-molecule microarray, 635 nm fluorescence (AID 1125); details: small-molecule microarray binding, higher = more signal;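 note: score merges 667 nm channel intensity with signal to noise over triplicate slides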
[7] = tested on: Chordin-like protein 2 (CHRDL2); assay: CHRDL2 small-molecule binders, primary screen, biochemical, small-molecule microarray, 635 nm fluorescence (AID 1126); details: small-molecule microarray binding, fluorescence 635 nm; higher = more signal;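 note: printed compound slides probed with Chrdl2 protein at 4 µg/mL for 1 h at 4 C; score merges 667 nm emission intensity with signal to noise over three replicate slides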
[8] = target: Concanavalin-A (Canavalia ensiformis) (UniProt P02866); assay: ConA small-molecule binders, primary screen, artefact control for SMM control protein annotation, biochemical, small-molecule microarray, Alexa647 label, 635 nm (AID 1127); details: ConA-A647 binding fluorescence, higher = more signal;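 note: z combines 667 nm emission intensity with signal-to-noise across three replicate slides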
Sequence of Concanavalin-A (Canavalia ensiformis) (P02866 whole entry, looked up): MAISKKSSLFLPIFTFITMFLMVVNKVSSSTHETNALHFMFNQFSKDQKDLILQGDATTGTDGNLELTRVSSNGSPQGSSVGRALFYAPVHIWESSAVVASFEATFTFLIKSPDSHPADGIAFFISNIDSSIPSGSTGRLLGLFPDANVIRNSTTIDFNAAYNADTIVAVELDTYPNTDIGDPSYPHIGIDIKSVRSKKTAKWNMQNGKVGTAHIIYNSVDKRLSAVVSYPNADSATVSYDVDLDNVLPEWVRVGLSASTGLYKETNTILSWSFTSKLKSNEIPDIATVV

Which composite z-score (Albumin (Bos taurus)) does the source give for `C=CC[C@@H](O)c1ccc(O)c(F)c1` here?
Its composite z-score is 0.27 and 0.242.

What about the composite Z-score [1] of the same molecule?
Its composite Z-score is 0.276 (inactive) and 0.895 (inactive).

And the composite z-score [2]?
Its composite z-score is -0.478 and -0.553.

And the composite z-score [3]?
The composite z-score was -0.214 and -0.196.

What about the composite z-score [4] of the same molecule?
Its composite z-score is 0.818 and 0.758.

What about the composite z-score [5] of the same molecule?
Its composite z-score is -0.301 and -0.323.

What about the composite z-score [6] of the same molecule?
The composite z-score was -0.0711 and -0.495.

What about the composite z-score (Sam68 (KHDRBS1)) of the same molecule?
Its composite z-score is -0.601 and -0.896.

And the composite z-score [7]?
The composite z-score was -1.22 and -1.15.

What about the composite z-score [8] of the same molecule?
The composite z-score was -1.51 and -1.15.

What does the source list for `C=CCN(CCCCC)C(=O)C(c1cccs1)N(CCOCCO)C(=O)/C=C\C(=O)O` (stereo not given)?
composite z-score (Albumin (Bos taurus)): -0.148 and -0.301; composite Z-score [1]: -0.116 (inactive) and 0.239 (inactive); composite z-score [2]: -0.554 and -0.488; composite z-score [3]: -0.177 and -0.143; composite z-score [4]: 0.86 and 0.368; composite z-score [5]: -1.01 and -0.267; composite z-score [6]: -0.0541 and 0.235; composite z-score (Sam68 (KHDRBS1)): -0.856 and -0.0967; composite z-score [7]: -1.91 and -1.04; composite z-score [8]: -0.611 and -0.988

With `C=CCN(CCCC)C(=O)C(c1cccs1)N(CCOCCO)C(=O)/C=C\C(=O)O` (stereo not given) as the molecule, how does the composite z-score (Albumin (Bos taurus)) read?
The composite z-score was -0.717 and 0.789.

What about the composite Z-score [1] of the same molecule?
The composite Z-score was -0.67 (inactive) and -0.0169 (inactive).

What about the composite z-score [2] of the same molecule?
Its composite z-score is -0.362 and -0.189.

And the composite z-score [3]?
The composite z-score was -0.14 and -0.115.

What about the composite z-score [4] of the same molecule?
The composite z-score was 0.916 and 0.734.

And the composite z-score [5]?
Its composite z-score is 0.0303 and 1.6.

And the composite z-score [6]?
The composite z-score was -0.672 and 0.9.

And the composite z-score (Sam68 (KHDRBS1))?
The composite z-score was -1.2 and -0.24.

What about the composite z-score [7] of the same molecule?
The composite z-score was -1.6 and -0.769.

And the composite z-score [8]?
Its composite z-score is -2.03 and -0.878.

For `COC(=O)[C@@]1(Cc2ccccc2)[C@H]2c3cc(C(=O)N(C)C)n(Cc4ccc(C)c(F)c4F)c3C[C@H]2CN1C(=O)c1ccccc1`, which composite z-score (Albumin (Bos taurus)) is on record?
Its composite z-score is 0.821 and 0.859.

What about the composite Z-score [1] of the same molecule?
The composite Z-score was 0.392 (inactive) and -0.26 (inactive).

And the composite z-score [2]?
The composite z-score was 0.141 and 1.27.

What about the composite z-score [3] of the same molecule?
Its composite z-score is 0.106 and -0.0977.

And the composite z-score [4]?
The composite z-score was 0.72 and 0.653.

What about the composite z-score [5] of the same molecule?
Its composite z-score is 2.51 and 2.94.

What about the composite z-score [6] of the same molecule?
The composite z-score was 0.289 and 0.612.

And the composite z-score (Sam68 (KHDRBS1))?
The composite z-score was 0.998 and 1.34.

And the composite z-score [7]?
Its composite z-score is -1.32 and -0.528.

What about the composite z-score [8] of the same molecule?
The composite z-score was 0.201 and 1.18.

Which composite z-score (Albumin (Bos taurus)) does the source give for `Cc1ccc(S(=O)(=O)N[C@H]2COC(=O)[C@@H](Cc3ccccc3)NC(=O)[C@@H](C)COC(=O)CC=C[C@@H]2C)cc1` here?
The composite z-score was -0.92 and -0.489.

And the composite Z-score [1]?
The composite Z-score was 0.103 (inactive) and 0.304 (inactive).

And the composite z-score [2]?
Its composite z-score is -0.279 and -0.132.

And the composite z-score [3]?
Its composite z-score is -0.162 and -0.185.

And the composite z-score [4]?
Its composite z-score is -0.363 and 0.129.

And the composite z-score [5]?
Its composite z-score is -0.902 and 0.614.

And the composite z-score [6]?
Its composite z-score is -0.221 and -0.16.

What about the composite z-score (Sam68 (KHDRBS1)) of the same molecule?
Its composite z-score is -0.309 and 0.663.

What about the composite z-score [7] of the same molecule?
Its composite z-score is 0.748 and 0.691.

What about the composite z-score [8] of the same molecule?
The composite z-score was 0.117 and 0.0745.

What does the source list for `O=C1[C@H]2[C@H]3[C@H](O)[C@H](O)CC(=NOCc4ccccc4)[C@H]3CC[C@H]2C(=O)N1Cc1ccccc1`?
composite z-score (Albumin (Bos taurus)): 0.273; composite Z-score [1]: -0.283 (inactive); composite z-score [2]: -0.136; composite z-score [3]: -0.0729; composite z-score [4]: 0.0146; composite z-score [5]: 0.233; composite z-score [6]: -0.123; composite z-score (Sam68 (KHDRBS1)): -0.873; composite z-score [7]: 0.374; composite z-score [8]: -0.229

For `CCOC(=O)C[C@H]1[C@H](OC(=O)c2ccccc2-c2ccccc2)[C@@H](NC(=O)Cc2ccc(OC)cc2)c2cc(OCCCO)ccc2N1C(=O)Cc1ccc(OC)cc1`, which composite z-score (Albumin (Bos taurus)) is on record?
The composite z-score was 0.56 and -0.0815.

What about the composite Z-score [1] of the same molecule?
The composite Z-score was 0.376 (inactive) and -0.265 (inactive).

What about the composite z-score [2] of the same molecule?
The composite z-score was 0.23 and 0.0762.

And the composite z-score [3]?
The composite z-score was 0.0922 and -0.189.

What about the composite z-score [4] of the same molecule?
Its composite z-score is 0.285 and -0.324.

And the composite z-score [5]?
Its composite z-score is 0.324 and 0.46.

What about the composite z-score [6] of the same molecule?
Its composite z-score is 0.621 and -0.153.

What about the composite z-score (Sam68 (KHDRBS1)) of the same molecule?
The composite z-score was 0.821 and -0.28.

And the composite z-score [7]?
The composite z-score was -0.362 and -0.24.

What about the composite z-score [8] of the same molecule?
The composite z-score was 0.712 and -1.55.
